Out of some 2,300 compounds screened, about 550 (24%) were called active. These entries were drawn from the full list. Results with a measured potency or affinity are listed apart. Values without a mark were called inactive. The rule behind the calls is not given here.

This test can be described thus: Vero E6 cell cytotoxicity, dose response, cytotoxicity control for non-replicating M. tuberculosis project, secondary assay (AID 492998).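 Note: 100% = vehicle-treated cells and 0% = background wells.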 The conditions noted are these: series mostly up to 20 µM; viability: at the top concentration.
Turning to `Cc1ccc2cc3c(nc2c1)OCC3`, the “viability” value is 99.3%.

Turning to `O=C(Nc1nccs1)c1cc2cc(Cl)ccc2oc1=O`, the “viability” value is 109%.

Turning to `O=C(NNc1ccc([N+](=O)[O-])cc1)C1CC2CCCC(C1)C2=O` (stereo unspecified), the “viability” value is 101%. `COCC(=O)Nc1ccccc1NC(C)=O`: the “viability” value is 94.4%. In the case of `CCOc1ccc(OCc2ccc(C(=O)OCc3ccccn3)o2)cc1`, the “viability” value is 103%.

For the compound `COC(=O)c1ccc(COC(=O)c2ccccn2)cc1`, the “viability” value is 102%.

Regarding `CCOc1cc(/C=N/NC(=O)c2ccccn2)ccc1OC(=O)c1cccs1`, the “viability” value is 111%. As to `O=C(OCc1ccc(Cl)c(Cl)c1)c1ccccn1`, the “viability” value is 115%.

Turning to `Cc1ccccc1NC(=O)C1COc2ccccc2O1` (stereo unspecified), the “viability” value was 91.7%. As for `O=C(OCc1ccccn1)c1ccc(COc2ccccc2Cl)o1`, the “viability” value is 80.2%. On to `Nc1ccc2cc(Br)ccc2c1`, for which the “viability” value was 81.7%. The figure for `N#CC(C(=O)NCc1ccco1)c1nc2ccccc2nc1N1CCOCC1` (stereo unspecified) is 89.9%; for `Cc1c([N+](=O)[O-])cnc(Sc2ccccc2)c1[N+](=O)[O-]` it is 77.3%; for `Nc1ncnc(Oc2cccc3cccnc23)c1[N+](=O)[O-]` it is 88.1%. As to `O=C(NNC(=O)c1ccccc1F)c1ccc(-c2ccc(Cl)cc2)o1`, the “viability” value is 100%. `Cn1cccc1/C=N/NC(=O)c1ccco1`: the “viability” value is 98%. In the case of `C=CCNc1nc(C(=O)OCC(=O)c2cccc(Br)c2)cs1`, the “viability” value is 101%.

In the case of `COc1ccc(C(=O)CCNc2ccc(F)cc2)cc1`, the “viability” value is 103%.

Turning to `Cc1ccc(C(=O)CCNc2ccc(Br)cc2)o1`, the “viability” value was 86.6%. As to `O=C(CCNc1ccc(Cl)c(C(F)(F)F)c1)c1ccco1`, the “viability” value was 76.2%. The figure for `O=C(CCNc1cccc(Cl)c1)c1cccs1` is 84.5%. Take `O=C(COC(=O)c1ccc(O)cc1O)c1ccc2c(c1)OCO2`: the “viability” value is 110%. Consider `O=C(CCN1CCC(c2cccs2)=N1)c1cccs1`, for which the “viability” value was 117%. The figure for `C/C(=N\Nc1ccc(Cl)cc1)c1c(O)cc(C)oc1=O` is 102%; for `Cc1ccc(N=Nc2c(C)[nH]n(C(N)=S)c2=O)cc1` it is 85.3%. As to `CSc1ccc(N=Nc2c(C)[nH]n(C)c2=O)cc1`, the “viability” value was 97%. Regarding `Cn1nnnc1N=N/C(=N/Nc1ccccc1)c1ccccc1`, the “viability” value was 80.9%. With `CC(NC(=O)c1cc2ccccc2oc1=O)c1ccccc1` (stereo unspecified), the “viability” value was 98.7%. For the compound `CCCCOC(=O)c1ccc(NC(=O)C2CCCO2)cc1` (stereo unspecified), the “viability” value is 85.9%. For `Cc1cccc(OCC(=O)NNC(=O)c2cc3ccccc3oc2=O)c1`, the “viability” value was 104%. `O=C(COc1ccc2ccccc2c1)N/N=C/c1ccccn1`: the “viability” value was 103%. For `O=C(COC(=O)CCC(=O)c1ccc(F)cc1)Nc1ccccc1`, the “viability” value was 101%. Turning to `CC(=O)OCCNc1cc(SCc2ccco2)c2nonc2c1[N+](=O)[O-]`, the “viability” value was 98.7%. Turning to `CC(=O)OCCN(C)c1cc(SC(C)C)c2nonc2c1[N+](=O)[O-]`, the “viability” value was 101%. Take `C/C(Cn1nnc([N+](=O)[O-])n1)=N\NC(=O)c1ccncc1`: the “viability” value was 93.6%.

For `Cc1nc(-c2ccc(C(F)(F)F)cc2)sc1C(=O)NN`, the “viability” value was 100%.

In the case of `Cc1cc(Cl)ccc1NNC(=O)c1cccs1`, the “viability” value was 110%. Take `COC(=O)COc1ccc2c(=O)c(-c3ccccc3OC)coc2c1`: the “viability” value is 103%.

As for `Cc1ccnc(NC(=O)c2cc3ccccc3o2)c1`, the “viability” value was 79.7%. Regarding `Cc1n[nH]c(C)c1CCOc1ccc(C(C)C)cc1`, the “viability” value was 84%. For the compound `COc1cc(OC)cc(-c2nc3ccccc3c(=O)o2)c1`, the “viability” value was 100%. As for `CCCOC(=O)c1ccc(NC(=O)C2C3C=CC(O3)C2C(=O)O)cc1` (stereo unspecified), the “viability” value was 104%. As for `CC(=O)CCC1CC(c2ccc(Cl)cc2)=NO1` (stereo unspecified), the “viability” value was 110%. The figure for `CCCCCCNC(=O)c1ccc(Br)o1` is 91.2%; for `C=CC[n+]1ccn(-c2nc3ccccc3nc2[N-]S(=O)(=O)c2cccs2)c1` it is 91.2%. As for `Cc1cc(C)c2sc(NC(=O)C3=COCCO3)nc2c1`, the “viability” value was 95.5%. As for `COc1ccc(C(=O)Nc2nnc(C3=COCCO3)o2)cc1`, the figure is 87.2%. `COC(=O)c1ccc(OCC(=O)c2cccc(OC)c2)cc1`: the “viability” value is 97.8%.

Regarding `CCOc1ccc(-c2nnc(NC(=O)CCCOc3cccc(C)c3)o2)cc1`, the “viability” value was 80.7%. As for `N[C@@H](Cc1ccccc1)c1nnc(SC/C=C/c2ccccc2)o1`, the “viability” value was 105%.

Take `CSCCC(=O)N1CCCC(N2CCN(c3cccc(C(F)(F)F)c3)CC2)C1` (stereo unspecified): the “viability” value was 93.2%. For `COc1cccc(CN2CCC(N(CCc3ccccc3)Cc3ccccc3)CC2)c1OC`, the “viability” value was 78.8%. Turning to `Cc1cc2ccccc2n1CCNC(=O)C(C)(C)C`, the “viability” value was 104%.

On to `O=C(COc1ccc(Nc2ccccc2)cc1)OCC(=O)N1CCCCC1`, for which the “viability” value was 89.8%.

Regarding `CC(C)c1nnc(NC(=O)c2sc3ccccc3c2Cl)s1`, the “viability” value is 92.5%.

Regarding `CCc1nnc(NC(=O)c2cc3ccccc3oc2=O)s1`, the “viability” value was 104%.

Consider `O=C(c1ccc([N+](=O)[O-])o1)N1CCc2ccccc2C1`, for which the “viability” value was 83%.

Consider `O=C(Nc1sc2c(c1C(=O)O)CCCC2)c1ccc(F)cc1`, for which the “viability” value was 75.2%. Regarding `CC(C)Cn1c(N)c(C(=O)COC(=O)c2ccc([N+](=O)[O-])o2)c(=O)n(C)c1=O`, the “viability” value is 90.9%. For `COC(=O)c1sc(NC(=O)c2ccc([N+](=O)[O-])o2)c(C#N)c1C`, the “viability” value is 73%. `O=C(Nc1sc2c(c1C(=O)O)CCCCC2)c1ccccc1F`: the “viability” value was 75.1%.

Values taken from PubChem BioAssay AID492998 (Southern Research Specialized Biocontainment Screening …, 2010).
